Screens (PubChem BioAssay)
A selection: hits, their analogues and other compounds. The true share with any hit is near 7.2%.
HEK cytotox – kills HEK 293 cells | HEK 293 viability, ATP luminescence (CellTiter-Glo), 48-72 h | Potency, µM (highest dose often 115 µM), for inactives: at the top dose activity change, negative = cytotoxicity, usual class: inhibitors | hit rate 6.6% among 94,000; also: nearly all actives have a fitted effect of over 60% in size
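250 HEK 293 cells/well; compound by pintool; incubated 48 or 72 hr at 37 degree Celsius; CellTiter-Glo added, 10 min RT, luminescence imaged.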
Luciferase inh – blocks purified firefly luciferase enzyme activity; Potency, µM (top dose mostly 115 µM), usual class: inhibitors; P08659; purified P. pyralis luciferase, luminescence, biochemical; hit rate 2.5% among 76,000; also: nearly all actives have a fitted effect of over 65% in size
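Cell-free enzyme assay, 10nM P. pyralis luciferase, luciferin and ATP each at 10uM. Inhibition profiled over a 6-point titration, read as luminescence.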
hNpr1 antagonist – blocks ANP-stimulated signaling of human Npr1 receptor | HEK293 hNpr1 GloSensor cGMP, ANP-stimulated luminescence | Potency, µM (series often up to 46.3 µM), for inactives: top-dose activity change, negative = inhibition, most hits filed as inhibitors | hit rate 1.6% among 76,000; calls by dose curve; also: nearly all actives have a fitted effect of over 60% in size
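HEK293 cells stably expressing human Npr1 and cGMP GloSensor pGS-40F, loaded 2 h with 2% GloSensor reagent, given compound 30 min at room temperature. Luminescence read before and 20 min after 0.1 nM hNppA.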
HEK293 viab – counter-screen for SNCA expression inhibitors: cell viability; HEK-293-SNCA-luc viability, GF-AFC fluorescence, 24 h; Potency, µM (titrated, usually from 57.1 µM), inactives show at the highest dose activity change, negative = cytotoxicity, most hits filed as cytotoxic; hit rate 0.12% among 150,000;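 also: 0% = DMSO-treated cells and -100% = medium-only wells without cells; nearly all actives have a fitted effect of over 30% in size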
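Cytotoxicity counterscreen: after 24 h compound treatment of genome-edited SNCA-luciferase HEK-293 cells, live-cell protease substrate GF-AFC read by fluorescence after 30 min; activity scaled between DMSO (0%) and medium-only (-100%), curves Hill-fitted.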
SNCA expr inhib – reduces expression of the alpha-synuclein gene. Potency, µM (top dose mostly 57.2 µM), without a hit: at the highest dose activity change, negative = inhibition, actives largely listed as inhibitors. hit rate 0.17% among 140,000. HEK-293 SNCA-luciferase knock-in, luminescence, 24 h;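 also: plate controls were DMSO cells for no effect and cell-free wells for full effect; nearly all actives have a fitted effect of over 45% in size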
NIH3T3 tox – cytotoxic compounds in NIH 3T3 cells. NIH 3T3 viability, CellTiter-Glo ATP luminescence, 48-72 h. Potency, µM (doses to about 96.7 µM), without a hit: top-dose activity change, negative = cytotoxicity, usual class: inhibitors. hit rate 4.3% among 94,000; also: nearly all actives have a fitted effect of over 55% in size
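ATP-dependent luminescence (CellTiter-Glo) served as the viability signal for NIH 3T3 cells treated with compound for 48 or 72 hr at 37 °C.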
The depositor's hits bear a star; i = inactive; u = inconclusive; x = not tested or not shown; ! = a repeat was not active; [ ] = another dose, or the depositor's remark. Unless noted, calls follow the shape of the dose curve; as a rule, active = well fitted curve in the direction sought with a large enough effect; inconclusive = small, poorly fitted or top-dose-only effect, or another doubt; inactive = no such curve, though single readings can be large; an effect the other way counts as inactive or inconclusive. Unless noted, % is scaled to controls: 0 for no effect and ±100 for the full control effect; potency is read from the fitted curve at half-maximal effect.

SMILES	HEK cytotox	Luciferase inh	hNpr1 antagonist	HEK293 viab	SNCA expr inhib	NIH3T3 tox
COCc1ccc2c(c1)c(OC(C)(C)C(=O)N1CCN(CCO)CC1)nn2Cc1ccccc1	i	i	-12%	5%	6%	u
CC1Oc2ccc(NC(=O)c3cccs3)cc2CN(CCOc2ccccc2)C1=O (stereo unspecified)	40µM*	i	-20%	-7%	-20%	u
COc1cccc(-c2ccc(C(=O)N3CCC(NC(=O)Cc4ccc(C(F)(F)F)cc4)CC3)cc2)c1	u	x	x	-3%[12.5 µM]	-12%	u
Cc1cccn2c(=O)cc(CN3CCC4(CC3)C(C(=O)O)CC(=O)N4C)nc12 (stereo unspecified)	-9%	i	-5%	7%	-14%	2%
CO[C@H]1CN(C(C)C)[C@H]1C1CCN(C(=O)c2cc(C)nn2C)CC1	1%	x	x	5%	-3%	-19%
Cc1nn2c(c1-c1ccccc1Oc1ccccc1)N(C(=O)c1ccnn1C)CCC2	u	i	-15%[70.6 µM]	1%[87.6 µM]	5%[87.6 µM]	-23%[138 µM]
O=C(CC1CCCCC1)N1CCCC(c2noc(COc3ccccc3)n2)C1 (stereo unspecified)	u	i	u	4%[12.5 µM]	-25%	40µM*
O=C(c1ccccc1)N1CCCC(n2cc(-c3nc(-c4ccccc4)no3)nn2)C1 (stereo unspecified)	u	u	13µM*	-20%	50%	u
O=C(c1cccnc1)N1CCCC(n2cc(-c3nc(-c4ccccc4)no3)nn2)C1 (stereo unspecified)	u	i	u	-12%	27%	-40%
COc1ccc(-c2[nH]nc3ncc(C(=O)Nc4ccn(C)n4)nc23)c(C)c1	89µM*	i	-1%[70.6 µM]	u	u	u
Cc1ccccc1NC(=O)Cc1c[nH]c2ncc(-c3cnn(C)c3)cc12	u	i	0%[70.6 µM]	4%[87.6 µM]	58%[87.6 µM]	22µM*
Cc1ccccc1CNC(=O)C1CCC(=O)N(CCCc2ccccc2)C1 (stereo unspecified)	u	i	1%	0%	-30%	-9%
CCCc1nc(NCc2ccc(-c3noc(C)n3)cc2)c2cnn(C)c2n1	18µM*	i	11µM*	-2%	-11%	u
COC1CCC12CCN(C(=O)c1nccn1C)CC2 (stereo unspecified)	-14%	i	3%	-8%	23%	i
CCOc1cccc(-c2nc(C(=O)Nc3ccc(OC)cc3)cs2)c1	u	u	2%	3%	17%	u
O=C(C[C@@H]1CCNC[C@@H]1Cc1cc(-c2ccccc2)on1)N1CCC(Cc2ccccc2)CC1	u	i	7%	5%	-14%	28µM*
Cc1nc(Nc2n[nH]c3c2CN(C(=O)NC(CN(C)C)c2ccccc2)C3(C)C)c2sccc2n1 (stereo unspecified)	x	x	x	7.5µM*	x	x
O=c1c2c(CO)c(-c3ccccc3)nn2ccn1Cc1cc(F)ccc1F	-2%	i	-12%	8%	26%	-6%
O=C(Cn1nc(-c2ccc(F)cc2)ccc1=O)NC1CCCc2c1[nH]c1ccccc21 (stereo unspecified)	8%	i	3%	6%	-21%	-17%
O=C1COc2ccc(Nc3ccccc3F)nc2CN1Cc1ccc(F)cc1	79µM*	i	-18%[70.6 µM]	-20%[87.6 µM]	-19%[87.6 µM]	u
Cc1ccc(C2NC(=O)N(CC(=O)Nc3ccc(Br)cc3F)C3=C2C(=O)OC3)cc1 (stereo unspecified)	35µM*	i	-22%	u	u	u
Cc1nc(N2CCN(C(=O)c3ccc(C(C)(C)C)cc3)CC2)cc(C(F)(F)F)n1	u	i	u	0%	u	u
C#CCNC(=O)[C@@H]1Cc2cn(CC=C)c3cccc(c23)[C@H](CC(C)C)N1	u	i	-8%[70.6 µM]	u	u	u
Clc1ccc(-c2cnc3n2C[C@H](CNC2CCOCC2)OC3)cc1	u	i	-9%[70.6 µM]	9%[87.6 µM]	-13%[87.6 µM]	89µM*
COc1ccccc1CNC(=O)C1CN(C)C(=O)N1 (stereo unspecified)	i	x	x	1%[12.5 µM]	-3%[87.6 µM]	-12%[138 µM]
SMILES	HEK cytotox	Luciferase inh	hNpr1 antagonist	HEK293 viab	SNCA expr inhib	NIH3T3 tox
O=C(NCc1cc2n(n1)CCNC2)c1cc2c(s1)CCCCC2	-2%	32µM*	3%	3%	47%	i
O=C(C1CCCC1)N1CCN(c2nccc(Nc3ccccc3Cl)n2)CC1	u	x	x	7%	17%	14µM*
COc1ccc(C(=O)N2CCCN(c3nnc4ccc(Cl)cn34)CC2)cn1	i	i	-6%	-12%	22%	-3%
COCCNc1ncccc1-c1noc([C@@H]2CCCN2CC(C)(C)C)n1	u	i	1%[70.6 µM]	-11%[87.6 µM]	-13%[87.6 µM]	50µM*
CC1=C[C@@H](CN2CCN(c3ncccn3)CC2)[C@H](C(C)C)C[C@H]1Cc1nnc(COc2ccc(F)cc2)o1	25µM*	i	-25%	u	u	40µM*
CC(C)CNc1ccc2c(n1)C(C)(C(=O)Nc1cccnc1)CN(Cc1ccccc1)C2 (stereo unspecified)	50µM*	i	-17%[70.6 µM]	-6%[87.6 µM]	u	28µM*
O=C(CCC1CCCCC1)NC1CCN(c2ccc(=O)n(CC3CC3)n2)CC1	u	i	u	-4%	u	u
COc1ccc(Cn2ccn3nc4c(c3c2=O)CCCC4)cc1F	40µM*	i	2%	-14%	7%	u
O=C1NC2(CCN(Cc3ccccc3C(F)(F)F)CC2)Oc2ccccc21	40µM*	i	3%	-6%	-28%	u
COc1ccc2c(c1)c(CN1CCCC(c3nc(C(C)C)no3)CCNC(=O)CC1)cn2C(C)C (stereo unspecified)	u	i	-20%	-3%	-21%	u
O=C([C@H]1CCCN1C(=O)Nc1ccc(Cl)cc1)N1CCC(N2CCOC2=O)CC1	i	x	x	1%	-7%	4%
Cc1ccc(F)cc1NC(=O)c1cc(-c2ccc[nH]2)n[nH]1	u	40µM*	-7%	-16%	72%	-29%
